Source: PubChem (Broad Institute)
Shown is part of a subset that was picked to be rich in hits.
IDE exosite inh: insulin-degrading enzyme (human) exo-site inhibition; P14735; purified IDE, FL-6b probe fluorescence polarization; hits give low values; z-score at 20 µM; 6.3% of 17,000 active; AID 1259349;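 active means z-score of -3 or lower, meaning strong loss of probe binding signal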;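 further: His-tagged human IDE residues 42-1019 made in E. coli with 30 nM FL-6b probe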
Target sequence (P14735 42-1019 limits assumed): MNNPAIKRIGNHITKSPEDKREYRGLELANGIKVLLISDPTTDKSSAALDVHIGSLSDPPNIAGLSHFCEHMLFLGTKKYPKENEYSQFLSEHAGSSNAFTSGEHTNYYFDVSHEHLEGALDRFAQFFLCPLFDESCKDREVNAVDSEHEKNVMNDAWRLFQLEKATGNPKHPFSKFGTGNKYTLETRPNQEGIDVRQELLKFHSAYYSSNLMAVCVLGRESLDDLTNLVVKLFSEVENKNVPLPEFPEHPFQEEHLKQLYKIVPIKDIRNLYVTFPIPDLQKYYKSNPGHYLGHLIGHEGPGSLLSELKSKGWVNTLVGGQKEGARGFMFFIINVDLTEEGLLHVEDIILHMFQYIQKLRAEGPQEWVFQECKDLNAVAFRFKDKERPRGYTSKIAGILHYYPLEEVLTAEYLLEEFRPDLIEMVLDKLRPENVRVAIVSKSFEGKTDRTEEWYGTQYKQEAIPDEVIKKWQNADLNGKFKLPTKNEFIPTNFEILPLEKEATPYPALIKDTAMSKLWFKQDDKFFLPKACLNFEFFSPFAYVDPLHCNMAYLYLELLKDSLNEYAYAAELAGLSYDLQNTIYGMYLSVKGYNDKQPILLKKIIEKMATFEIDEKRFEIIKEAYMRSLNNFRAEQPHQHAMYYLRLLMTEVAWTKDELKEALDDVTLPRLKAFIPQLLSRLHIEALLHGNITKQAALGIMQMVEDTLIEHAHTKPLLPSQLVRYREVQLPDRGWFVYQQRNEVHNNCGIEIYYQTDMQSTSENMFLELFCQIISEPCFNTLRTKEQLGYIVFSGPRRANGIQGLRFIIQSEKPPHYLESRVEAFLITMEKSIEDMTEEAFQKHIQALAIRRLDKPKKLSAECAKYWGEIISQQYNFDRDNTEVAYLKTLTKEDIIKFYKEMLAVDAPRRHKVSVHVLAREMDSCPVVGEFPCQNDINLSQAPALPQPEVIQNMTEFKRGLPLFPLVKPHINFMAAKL
Of the large screens only hits and unclear results are named; the others gave an inactive call; ! = not active in a repeat.

COc1ccc(-c2ccccc2[C@@H]2[C@@H](C#N)N(C(=O)C3CCCCC3)[C@H]2CO)cc1	none
N#C[C@H]1N[C@H](CO)[C@@H]1c1ccc(C#CC2CCCCC2)cc1	none
Cc1cccc(-c2ccc([C@@H]3[C@@H](CO)N4C(=O)CN(C(=O)c5cccnc5)C[C@H]34)cc2)c1	IDE exosite inh -4.2
O=C(Nc1ccccc1)N1CC(=O)N2[C@H](CO)[C@@H](c3ccc(C#Cc4cccnc4)cc3)[C@H]2C1	none
CCCNC(=O)c1cc2c(c(-c3cccc(-c4ccc(F)cc4)c3)n1)[C@H](CCO)N([S@@](=O)C(C)(C)C)C2	none
O=C(Nc1ccccc1)N1CC(=O)N2[C@@H](CO)[C@H](c3ccc(-c4ccc(F)cc4)cc3)[C@@H]2C1	none
CC(C)NC(=O)N1CCCCN2[C@H](CO)[C@H](c3ccc(C#C[C@H](C)O)cc3)[C@@H]2C1	none
CC(C)NC(=O)N1CCCCN2[C@H](CO)[C@@H](c3ccc(C#C[C@H](C)O)cc3)[C@H]2C1	none
Cn1cnc(S(=O)(=O)N2CCCCN3[C@H](CO)[C@H](c4ccc(-c5ccccc5)cc4)[C@@H]3C2)c1	none
Cc1ccc(CN2CC(=O)N3[C@H](CO)[C@@H](c4ccc(-c5cccnc5)cc4)[C@H]3C2)cc1	none
CN(C)Cc1cn(CC[C@H]2CC[C@H](NC(=O)Cc3cccnc3)[C@@H](CO)O2)nn1	none
COc1ccc(NC(=O)N2CCCCN3[C@H](CO)[C@@H](c4ccc(-c5ccccc5C)cc4)[C@H]3C2)cc1	none
CCC(=O)N1CC(=O)N2[C@H](C1)[C@H](c1ccc(C#Cc3cccc(F)c3)cc1)[C@@H]2CO	IDE exosite inh -8.09
CCCNC(=O)N1[C@@H]2CNC[C@H]1C2c1ccc(-c2ccccc2F)cc1 (stereo not given in full)	none
CCC(=O)N1Cc2cc(C(=O)NCCOC)nc(-c3cccc(-c4ccc(C#N)cc4)c3)c2[C@H]1CCO	none
COCC#Cc1ccc([C@@H]2[C@@H](CO)N3CCCCN(Cc4cccnc4)C[C@H]23)cc1	none
CCCC(=O)N1CCC2(CC1)CN(C(=O)C1CCC1)[C@H](CO)c1[nH]c3cc(OC)ccc3c12	none
CN(C)C(=O)c1cccc(-c2ccc([C@H]3[C@@H](CO)N4CCCCN(CC5CCOCC5)C[C@H]34)cc2)c1	none
CCC(=O)NC[C@H]1[C@@H](c2ccccc2)[C@@H](CO)N1C(=O)C1CC1	none
C[C@H](CO)N1C[C@H](C)[C@@H](CN(C)C(=O)Nc2ccc3c(c2)OCO3)OCc2ccccc2-c2c(n(C)c3ccccc23)C1=O	none
CCC(=O)NC[C@H]1[C@H](c2ccc(-c3ccccc3)cc2)[C@@H](CO)N1C(=O)C1CC1	none
CO[C@H]1CC[C@@H]2CCOc3ccc(C#N)cc3C(=O)N(C)[C@H](C)C(=O)N(C)C[C@@H]1O2	none
CC(=O)N1[C@@H](CO)[C@H](c2ccccc2)[C@@H]1CN(C)S(=O)(=O)c1ccccc1	none
O=C(C1CCCCC1)N1CC(=O)N2[C@H](C1)[C@H](c1ccc(C#Cc3cccc(F)c3)cc1)[C@@H]2CO	none
CCCC#Cc1ccc([C@@H]2[C@@H](CO)N3C(=O)CN(C(=O)Cc4cccnc4)C[C@H]23)cc1	none
COc1ccc(CN2[C@H](CO)[C@@H]3c4ccccc4NC[C@@H]32)cc1	none
COc1ccc(NC(=O)N(C)C[C@@H]2OCc3cnnn3CCCC(=O)N([C@H](C)CO)C[C@@H]2C)c(OC)c1	none
CN(C)C(=O)c1cccc(-c2ccc([C@H]3[C@@H](CO)N(C(=O)C4CCC4)[C@H]3C#N)cc2)c1	none
CC(C)NC(=O)N1CCCCN2[C@H](C1)[C@@H](c1ccc(C#Cc3ccccc3)cc1)[C@@H]2CO	IDE exosite inh -3.67
N#Cc1cccc(-c2ccc(C3[C@@H]4CN(S(=O)(=O)Cc5ccccc5)C[C@H]3N4)cc2)c1 (stereo not given in full)	none
O=C(Nc1cccc(F)c1)N1CC(=O)N2[C@H](CO)[C@H](c3ccc(-c4cccc(F)c4)cc3)[C@H]2C1	none
CC(C)NC(=O)N1CCCCN2[C@H](CO)[C@@H](c3ccc(C#C[C@@H](C)O)cc3)[C@H]2C1	none
O=C(C1CCCCC1)N1[C@@H]2CNc3ccccc3[C@@H]2[C@@H]1CO	none
Cc1cccc(-c2ccc([C@@H]3[C@@H](CO)N4C(=O)CN(C(=O)NC5CCCCC5)C[C@@H]34)cc2)c1	IDE exosite inh -17
N#C[C@@H]1N[C@H](CO)[C@H]1c1ccc(C#CC2CCCCC2)cc1	none
COc1ccc2c3c(n(C)c2c1)[C@H](CO)N(C(=O)Nc1ccc(F)cc1)CC31CN(C(=O)c2cccnc2)C1	none
C/C=C/c1ccc(C2[C@@H]3CN(C(=O)NC4CCCCC4)C[C@H]2N3)cc1 (stereo not given in full)	none
COc1cccc(CN2[C@@H]3CNC[C@H]2[C@H]3c2ccc(-c3ccccc3OC)cc2)c1	IDE exosite inh -3.4
C[C@H]1CN([C@@H](C)CO)C(=O)c2cccc(N(C)C)c2O[C@H]1CN(C)C(=O)Nc1ccc(F)cc1	none
OC[C@H]1[C@H](c2ccc(-c3ccccc3F)cc2)[C@@H]2CN(Cc3ccncc3)CCCCN12	none
Cc1ccc(-c2ccc([C@@H]3[C@H](CO)N4C(=O)CN(C(=O)CN5CCOCC5)C[C@@H]34)cc2)cc1	none
Cc1ccccc1-c1ccc([C@H]2[C@H](CO)N3CCCCN(S(=O)(=O)Cc4ccccc4)C[C@@H]23)cc1	none
CS(=O)(=O)N1CC(=O)N2[C@H](CO)[C@@H](c3ccc(C#Cc4cccc(F)c4)cc3)[C@@H]2C1	none
COc1ccccc1NC(=O)N1CCCCN2[C@H](CO)[C@@H](c3ccc(-c4cccc(C)c4)cc3)[C@@H]2C1	none
CC(C)NC(=O)N1CC(=O)N2[C@H](CO)[C@@H](c3ccc(/C=C/c4ccccc4)cc3)[C@@H]2C1	IDE exosite inh -3.3
Cc1ccccc1-c1ccc(C2[C@@H]3CN(C(=O)NC4CCCCC4)C[C@H]2N3)cc1 (stereo not given in full)	IDE exosite inh -8.23!
O=C(C1CC1)N1CC(=O)N2[C@@H](CO)[C@@H](c3ccc(C#Cc4cccc(F)c4)cc3)[C@@H]2C1	IDE exosite inh -4.69
O=C(C[C@@H]1CC[C@@H]2NC[C@@H](O)COC[C@H]2O1)NCCc1ccncc1	none
CCCNC(=O)N1[C@@H](C#N)[C@@H](c2ccccc2)[C@@H]1CO	none
Cc1noc(C)c1NC(=O)N(C)C[C@H]1Oc2ccc(NC(=O)CCCN(C)C)cc2C(=O)N([C@@H](C)CO)C[C@H]1C	none
COc1ccc(C#Cc2ccc([C@@H]3[C@@H](CO)N4C(=O)CN(C(=O)C5CCOCC5)C[C@H]34)cc2)cc1	none
Cc1cccc(-c2ccc([C@@H]3[C@@H](CO)N4C(=O)CN(C(=O)NC5CCCCC5)C[C@H]34)cc2)c1	IDE exosite inh -12
Cc1cc(C(=O)Nc2ccc3c(c2)C(=O)N(C)[C@H]2CC[C@@H](CC(=O)O)O[C@@H]2CO3)no1	none
C[C@@H]1CN([C@@H](C)CO)C(=O)CCCn2nncc2CO[C@H]1CN(C)C(=O)CCC(F)(F)F	none
C[C@@H](NC(=O)C[C@H]1CC[C@@H]2[C@H](COc3ccc(NS(=O)(=O)c4ccc(Cl)cc4)cc3C(=O)N2C)O1)c1ccccc1	none
CCCC(=O)Nc1ccc2c(c1)OC[C@@H](C)N(C(=O)c1cccnc1)C[C@H](C)[C@H](OC)CN(C)C2=O	none
CCCNC(=O)N1CC(=O)N2[C@H](CO)[C@H](c3ccc(-c4cccc(C)c4)cc3)[C@@H]2C1	IDE exosite inh -16
COc1ccccc1-c1cn(CC[C@H]2CC[C@@H](NC(=O)C3CCCCC3)[C@@H](CO)O2)nn1	none
Cc1cccc(-c2ccc([C@H]3[C@H]4CN(C(=O)NC5CCCCC5)CC(=O)N4[C@H]3CO)cc2)c1	IDE exosite inh -9.5
